Hits are enriched below; roughly 7.4% of the tested compounds scored in any of these assays.
ELG1 genotoxic = genotoxicity induction in ELG1-luciferase HEK293T cells | HEK293T ELG1-luciferase reporter, luminescence, 16 h | Potency, µM (highest dose often 46 µM), most hits filed as activators | 330,000 compounds, 1.3% hits | AID 504466; note: nearly all actives have a fitted effect of over 60% in size
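Genotoxic stress is detected as increased luminescence from luciferase-tagged ELG1 in HEK293T cells, measured with ONE-Glo after a 16 hr treatment at 37 °C.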
Rab9 prom act = activators of Rab9 promoter. Huh7 Rab9 promoter-luciferase reporter, luminescence, 24 h. Potency, µM (series often up to 9.22 µM), actives largely listed as activators. 320,000 compounds, 2.8% hits. AID 485297; note: nearly all actives have a fitted effect of over 60% in size
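Huh7 reporter line, Rab9 promoter upstream of luciferase. Compound exposure 24 h at 37 °C in reduced-serum medium with 10% FBS. Read-out: luminescence.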
NPC1 prom act = activators of NPC1 promoter | Huh7 NPC1 promoter luciferase reporter, 24 h | Potency, µM (titrated, usually from 9.22 µM), most hits filed as activators | 320,000 compounds, 2.4% hits; note: nearly all actives have a fitted effect of over 60% in size
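Quantitative HTS used a cell-based reporter: Huh7 cells stably bearing the NPC1 promoter upstream of luciferase were treated with compounds for 24 h, and promoter activation was read as luminescence.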
SMN2 splice up = increases expression of the SMN2 splice variant. HEK293 SMN2-luciferase splicing reporter, luminescence, 30-36 h. AID 1458. 210,000 compounds, 2.8% hits. Potency, µM (highest dose often 46.1 µM), most hits filed as activators; note: nearly all actives have a fitted effect of over 55% in size
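HEK293 cells carry an SMN2 minigene-luciferase reporter in which exon 7 inclusion puts luciferase in frame. Cells were seeded at 2000 cells/well, attached for 10-12 hours, then exposed to compounds for 30-36 hours at 37C before ONE-Glo luminescence.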
FLuc modulator = counter-screen for miR-21 project: firefly luciferase inhibitors or activators. purified FLuc, Km substrates, luminescence inhibition. 360,000 compounds, 6.9% hits. Potency, µM (top dose mostly 57.5 µM), hits mostly inhibitors. AID 588342; note: nearly all actives have a fitted effect of over 55% in size
Target sequence (P08659 whole entry, looked up): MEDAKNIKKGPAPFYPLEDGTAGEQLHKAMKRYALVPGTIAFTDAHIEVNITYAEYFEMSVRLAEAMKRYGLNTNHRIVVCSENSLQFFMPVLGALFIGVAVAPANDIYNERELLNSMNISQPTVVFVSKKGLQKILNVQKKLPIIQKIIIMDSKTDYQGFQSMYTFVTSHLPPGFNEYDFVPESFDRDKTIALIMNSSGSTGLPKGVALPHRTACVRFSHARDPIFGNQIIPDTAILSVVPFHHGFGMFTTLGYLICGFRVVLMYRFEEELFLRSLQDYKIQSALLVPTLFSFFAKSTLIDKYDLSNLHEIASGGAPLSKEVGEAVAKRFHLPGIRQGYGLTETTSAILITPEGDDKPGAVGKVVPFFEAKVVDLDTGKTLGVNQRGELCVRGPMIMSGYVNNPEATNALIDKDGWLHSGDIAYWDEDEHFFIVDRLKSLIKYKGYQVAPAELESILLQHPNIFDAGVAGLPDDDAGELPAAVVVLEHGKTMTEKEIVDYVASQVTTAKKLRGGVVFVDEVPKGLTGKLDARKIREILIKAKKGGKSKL
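Purified P. pyralis luciferase (10nM final) with 10uM D-luciferin and 10uM ATP (Km levels) in 50mM Tris acetate pH 7.5, 10mM Mg acetate, 0.01% Tween-20, 0.05% BSA; qHTS 6-point titration, ~60 µM downward; luminescence read.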
A number is an active result; i = inactive; ? = inconclusive; nt = not tested or not shown; [ ] = another dose, or the depositor's remark. Calls come from the whole dose curve; as a rule, active = well fitted curve in the direction sought with a large enough effect; inconclusive = small, poorly fitted or top-dose-only effect, or another doubt; inactive = no such curve, though single readings can be large; an effect the other way counts as inactive or inconclusive.

SMILES	ELG1 genotoxic	Rab9 prom act	NPC1 prom act	SMN2 splice up	FLuc modulator
Fc1cccc(/C=N/Nc2ccc3ccccc3n2)c1	?	?	1.12µM	2.51µM	0.477µM
O=C1/C(=C/C=C/c2ccccc2)Oc2c1ccc(O)c2CN1CCN(CCO)CC1	i	i	i	nt	12µM
O=C(c1cc2ccccc2oc1=O)N(Cc1ccccc1)C1CCS(=O)(=O)C1 (stereo unspecified)	?	?	?	i	21µM
CCC(C(=O)O)N1C(=O)/C(=C/C(C)=C/c2ccccc2)SC1=S (stereo unspecified)	i	i	i	nt	i
CCC(=O)Nc1ccc(C(=O)N/N=C/c2ccccc2[N+](=O)[O-])cc1	?	i	i	i	i
Cc1ccc(-c2cc(C(=O)N/N=C/c3ccccc3O)n[nH]2)o1	?	i	i	nt	?
CCC(C)NC(=O)Cn1c(=O)n(CCCCCC(=O)NCc2ccccc2Cl)c(=O)c2sccc21 (stereo unspecified)	nt	nt	nt	i	i
Brc1ccc(-c2csc(N/N=C/c3ccco3)n2)cc1	i	?	?	?	?
Cc1cc(C)n2nc(-c3ccccc3)cc2n1	?	3.2µM	?	nt	7.6µM
COc1cccc(CNn2cnnc2)c1O	i	i	i	nt	i
O=C(/C=C/c1ccc(F)cc1)Nc1ccc(S(=O)(=O)Nc2ncccn2)cc1	i	i	i	nt	17µM
CC(C)(C)c1ccc(-c2cc(-c3ccccc3O)[nH]n2)cc1	0.58µM	0.28µM	0.32µM	nt	0.76µM
c1ccc2[nH]c(SCc3ccc(-c4nnco4)cc3)nc2c1	?	3.5µM	?	i	11µM
C=CCNC(=S)NC(=O)c1ccc(C)c(Br)c1	?	?	i	14µM	17µM
COc1ccc(CN2C(=O)c3cccc4cccc2c34)cc1F	i	i	i	nt	i
COc1ccc(C2Nc3cc(OC)ccc3-n3cccc32)cc1 (stereo unspecified)	i	i	i	nt	?
Cc1ccc(CN=C2Nc3ccccc3CS2)cc1	2.59µM	0.447µM	0.501µM	7.94µM	0.601µM
CC1=C(c2ccc(F)cc2)S(=O)(=O)N=C1N1CCC(C(=O)NCCc2ccco2)CC1	nt	nt	nt	nt	i
CC(=O)Nc1cc(-c2ccccc2)ccc1O	i	i	i	i	i
COc1ccc2oc(=O)c(C(=O)Nc3cccc(C(C)=O)c3)cc2c1	i	?	i	nt	4.8µM
O=C(COC(=O)c1cc(Cl)nc(Cl)c1)Nc1ccc(Cl)c(S(=O)(=O)N2CCOCC2)c1	i	nt	nt	nt	nt
O=C(O)c1ccc(Nc2nc(-c3cc4ccccc4oc3=O)cs2)cc1O	i	i	i	i	4.8µM
CCOC(=O)c1cc(C(=O)NC(C)c2ccccc2)c(C)[nH]c1=O (stereo unspecified)	i	i	i	nt	i
CN(C)c1ccc(/C=N/NC(=O)c2cc(=O)[nH]c3ccccc23)cc1	i	i	i	nt	i
CCCCN(C(=O)Cc1cccs1)c1nnc(-c2cccnc2)s1	i	i	?	20µM	19µM
SMILES	ELG1 genotoxic	Rab9 prom act	NPC1 prom act	SMN2 splice up	FLuc modulator
COc1cc(OC)cc(C(=O)N2CCN(S(=O)(=O)c3ccc(Cl)s3)CC2)c1	i	i	i	nt	i
COC(=O)c1ccc(NC(=O)CN2C(=O)CC(C)S(=O)(=O)c3ccccc32)cc1 (stereo unspecified)	i	i	i	nt	i
CC1CN(C(=O)c2cccc(COc3ccc(Br)cc3)c2)CC(C)O1 (stereo unspecified)	?	3.55µM	1.58µM	3.98µM	4.78µM
Cc1cc(-c2cn3ccccc3n2)c(C)n1-c1ccccc1	i	1.12µM	1.58µM	5.62µM	0.757µM
Cc1ccc2nc3c(cc2c1)c(NC(=O)C1CCCO1)nn3CC(C)C (stereo unspecified)	i	i	i	i	i
CCC(C(=O)OCc1cc(=O)n2nc(C)sc2n1)c1ccccc1 (stereo unspecified)	nt	nt	nt	nt	i
Cc1csc(NC(=O)c2cc(C)nc3ccccc23)n1	i	i	i	i	i
O=C1NC(=O)/C(=C\c2ccc(OCc3ccccc3)cc2)S1	i	i	i	nt	19µM
O=C(Nc1ccc(Cl)cc1)Nc1ccc(S(=O)(=O)Nc2ncccn2)cc1	i	i	i	nt	?
CC(C)(C)OC(=O)N1CCC(c2c(C(=O)NCCN3CCCC3)cnn2-c2ccc(Cl)cc2)CC1	nt	nt	nt	nt	i
C/C(=N/NC(=O)c1ccco1)c1cccc(NC(=O)c2ccc(C)o2)c1	i	i	i	i	15µM
c1csc(CSc2nc3ccccc3s2)c1	15µM	3.5µM	?	?	4.8µM
O=C(O)c1ccc(-c2ccc(/C=N/Nc3ccc([N+](=O)[O-])cc3)o2)cc1	i	i	i	nt	17µM
C=CCn1c(-c2cccc(OC)c2)nc2nc3ccccc3nc21	i	i	i	i	15.1µM
O=[N+]([O-])c1ccccc1CSc1nc2ccccc2o1	?	?	?	20µM	19µM
Cc1ccc(NC(=O)/C(Cl)=C/c2ccccc2)cc1C	?	2.51µM	1.78µM	?	0.757µM
COc1ccccc1C(=O)Nc1cccc(-c2cn3ccsc3n2)c1	i	i	i	i	4.26µM
CSc1nsc(SCC(=O)NCc2ccc(C)cc2)n1	i	i	i	nt	i
COc1ccc(NC(=O)O/N=C/c2ccc(N(C)C)cc2)cc1	i	i	i	nt	21µM
Cc1ccc(C(=O)Oc2cc(C)n(C)c(=O)c2)cc1	i	i	i	i	15µM
CC(C)(C)OC(=O)N/N=C\c1cccnc1	i	?	i	nt	11µM
COc1ccc(N2CSC3=C(C#N)C(c4cc(OC)c(OC)cc4OC)CC(=O)N3C2)c(OC)c1 (stereo unspecified)	i	i	i	i	?
CC(C)(C)NC(=O)COc1ccc2oc3c(c2c1)CCCC3	i	i	i	nt	i
CCCCCn1c(-c2ccco2)nc2nc3ccccc3nc21	i	i	i	i	?
COCCN(C(=O)CCc1ccc(OC)cc1)c1nnc(-c2ccncc2)s1	i	i	i	nt	i
SMILES	ELG1 genotoxic	Rab9 prom act	NPC1 prom act	SMN2 splice up	FLuc modulator
O=C(COC(=O)c1ccccc1-n1cnnn1)c1ccc(F)c(F)c1	?	i	i	nt	?
CCC(C)C(NC(=O)C1CCC(C)CC1)C(=O)NCc1ccccn1 (stereo unspecified)	i	i	i	i	i
CCN(CC)c1ccc(/C=N/NC(=O)c2ccoc2C)cc1	0.73µM	?	0.5µM	nt	1.1µM
CCN(C(=O)Cc1c(C(=O)O)[nH]c2ccccc12)c1ccc(OC)cc1	i	i	i	i	i
Cc1nnc(CN(C)C(=O)c2cc(COc3ccc(F)cc3Cl)on2)o1	?	2.8µM	2.5µM	nt	12µM
Cc1cc(C)nc(NC(=O)c2cc3ccccc3o2)n1	i	i	i	i	i
COc1cc(OC)c(NC(=O)CCc2nc(-c3ccc(C)cc3)no2)cc1Cl	i	i	i	i	21.3µM
COc1ccc2nc3c(cc2c1)c(NC(=O)c1cccs1)nn3CC(C)C	i	i	i	i	7.6µM
COc1ccc(-n2c(=O)c3c4c(sc3n(Cc3ccc(C(C)(C)C)cc3)c2=O)CCC4)c(OC)c1	nt	nt	nt	?	i
COc1ccccc1C(=O)COC(=O)/C(=C/c1ccccc1)NC(C)=O	i	i	i	nt	i
O=C(c1ccc(Cl)cc1)N1CCCCC(Sc2nnc(-c3ccc4c(c3)OCO4)o2)C1=O (stereo unspecified)	?	?	?	i	1.9µM
N#Cc1cc2c(nc1SCC(=O)Nc1nccs1)CCCCC2	0.12µM	0.28µM	0.28µM	1µM	0.67µM

Source: PubChem BioAssay (National Center for Advancing Translational Sciences (NCATS))
